D3 antag – qHTS of D3 Dopamine Receptor Antagonist: qHTS | D(3) dopamine receptor (Homo sapiens), P35462 | D3R cells, DiscoveRx beta-arrestin luminescence, antagonist mode; stronger effect = lower value | max response, negative = inhibition, % | 360,000 tested, 2.5% active; in the data active means max response below about -50%; inconclusive means no clear call, values can overlap the other calls
Target sequence (P35462 whole entry, looked up): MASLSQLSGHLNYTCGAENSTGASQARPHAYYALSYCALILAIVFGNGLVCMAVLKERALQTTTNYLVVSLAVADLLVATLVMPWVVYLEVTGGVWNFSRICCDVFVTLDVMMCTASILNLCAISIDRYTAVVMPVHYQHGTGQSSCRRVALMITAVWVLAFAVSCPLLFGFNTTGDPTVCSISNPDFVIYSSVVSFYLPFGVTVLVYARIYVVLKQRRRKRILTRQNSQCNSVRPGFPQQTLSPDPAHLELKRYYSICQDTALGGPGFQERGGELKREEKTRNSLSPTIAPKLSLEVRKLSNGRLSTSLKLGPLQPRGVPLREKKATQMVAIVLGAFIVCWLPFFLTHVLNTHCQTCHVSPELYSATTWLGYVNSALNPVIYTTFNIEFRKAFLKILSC
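Cells expressing the human receptor were seeded at 1500 cells/well, incubated overnight at 37 degrees C in 5% CO2, then exposed to library compounds with dopamine controls for 90 minutes at 37 degrees C before luminescent detection.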
D3 ag – qHTS of D3 Dopamine Receptor Agonist: qHTS. max activation, %. AID 652048, 2013. 410,000 tested, 0.58% active. D3R DiscoveRx beta-arrestin cells, luminescence, 90 min. D(3) dopamine receptor (Homo sapiens), P35462; in the data active means max activation above about 30%
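Cells at 1500/well, incubated overnight, then treated with pinned compounds (dopamine as control) for 90 min at 37 degrees C. DiscoveRx reagent added for 30 - 60 minutes at room temperature; luminescence read.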
HepG2 tox – qHTS for Inhibitors of TGF-b: Cytotox Counterscreen; HepG2 CAGA-GFP viability, ATP luminescence, 18 h; Potency, µM (series often up to 46.1 µM), hits mostly cytotoxic; 410,000 tested, 0.76% active; AID 588856, 2011
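HepG2 CAGA-GFP cells (1000/well, DMEM with 1% FBS) received compound, then TGF-beta at 500 pg/mL final, and were incubated 18 hours at 37 degrees C. Viability was read by CellTiter-Glo luminescence. Media-only wells were set as complete cell-killing and DMSO as no toxicity.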
TGFb SMAD3 inh – qHTS for Inhibitors of TGF-b; HepG2 CAGA-GFP TGF-b/SMAD3 reporter, GFP fluorescence, 18 h; TGF-beta stimulated, 500 pg/mL final; Potency, µM (doses to about 46.1 µM), most hits filed as inhibitors; 410,000 tested, 1.2% active; AID 588855, 2011; further: nearly all actives have a fitted effect of over 65% in size
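Per well, imaged GFP fluorescence of HEPG2 CAGA-GFP cells gives the signal; cells get compound, then TGF-beta (500 pg/mL final), 18 h at 37 degrees C; %Activity versus -TGF-beta and +DMSO controls.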
S2 tox – Viability Counterscreen for Primary qHTS for Inhibitors of ATXN expression | S2 cells (HEK-293 line with an ATXN2-luciferase reporter) viability, CellTiter-Fluor protease fluorescence, 24 h | Potency, µM (top dose mostly 56.7 µM), hits mostly cytotoxic | 400,000 tested, 0.49% active; further: nearly all actives have a fitted effect of over 40% in size
ATXN2 expr inh – Primary qHTS for Inhibitors of ATXN expression; Potency, µM (series often up to 57 µM), actives largely listed as inhibitors; HEK-293 ATXN2-luciferase reporter, luminescence, 24 h; 360,000 tested, 0.72% active; further: nearly all actives have a fitted effect of over 55% in size
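ATXN2-luciferase reporter cells (luciferase flanked by upstream and downstream ATXN2 gene portions) were treated 24 h at 37 °C with compounds at up to 57 uM. SteadyGlo luminescence gave expression; GF-AFC fluorescence gave viability.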
Large screens that a line does not name were inactive. This is a sample that favours compounds with a hit; in the whole collection about 4.8% have one here. Unless noted, the call rests on the fitted dose curve; in most records, active means well fitted curve in the direction sought with a large enough effect; inconclusive means small, poorly fitted or top-dose-only effect, or another doubt; inactive means no such curve, though single readings can be large; an effect the other way counts as inactive or inconclusive.

COc1ccc(C(=O)c2c(-c3ccc(OC)cc3)oc3ccccc23)cc1	D3 antag -63.3
CN1CC[C@]2(CCN3CCc4c(oc5ccccc45)[C@@H]3C2)N(C)C1=O	D3 antag -58
COc1ccc(CCNC(=O)c2cc3c(s2)-c2ccccc2OC3)cc1OC	ATXN2 expr inh inconclusive (no result: D3 antag)
CN(C)CCC(Oc1ccccc1OCc1ccccc1)c1ccccc1 (stereo unspecified)	D3 antag inconclusive, ATXN2 expr inh inconclusive
C[C@@H]1CN(Cc2ccc3c(c2)CN(C(=O)CCc2nc4ccc(F)cc4[nH]2)CCO3)C[C@H](C)O1	none (no result: D3 antag, D3 ag, HepG2 tox, TGFb SMAD3 inh, ATXN2 expr inh)
Cc1cnc(SCC2CCCO2)nc1C1CCCN(C(=O)C2=NNC(=O)CC2)C1 (stereo unspecified)	none (no result: D3 antag, D3 ag, HepG2 tox, TGFb SMAD3 inh, ATXN2 expr inh)
COc1ccc(NC(=S)NC(NC(=O)c2cccc(Cl)c2)C(Cl)(Cl)Cl)c([N+](=O)[O-])c1 (stereo unspecified)	TGFb SMAD3 inh 22µM, S2 tox inconclusive, ATXN2 expr inh inconclusive
COC(=O)c1[nH]c2ccc(Br)cc2c1NC(=O)CN1CCN(C2CCCCC2)CC1	D3 antag inconclusive, TGFb SMAD3 inh inconclusive, S2 tox 35µM, ATXN2 expr inh 18µM
Cc1ccc(CNc2nc3ccccc3n3c(C)nnc23)cc1	none (no result: D3 antag)
Cc1c(CN(C)CCc2ccccc2)c(=O)n(-c2ccccc2)n1C	D3 antag -77
COc1cccc(-c2cn3nc(C)c(C)nc3n2)c1	none
C[C@H](CO)N1C[C@H](C)[C@@H](CN(C)S(=O)(=O)c2cn(C)cn2)Oc2c(NS(=O)(=O)c3ccccc3)cccc2C1=O	D3 ag 49
Cc1cc(C)c(C(=O)CN2C(=O)NC3(CCCCC3)C2=O)cc1C	D3 ag 35
Cc1ccc(N2CC(NC(=O)Cc3ccc(F)cc3)CC2=O)cc1C (stereo unspecified)	none (no result: D3 antag, S2 tox, ATXN2 expr inh)
CN(CC(=O)Nc1cc(S(=O)(=O)N2CCCC2)ccc1Cl)Cc1ccc2c(c1)OCO2	none
COc1ccc(OC)c(NC(=O)C2CCN(c3cc(-c4ccccc4)nc4ncnn34)CC2)c1	ATXN2 expr inh inconclusive
Cc1ccc(NC(=S)N(CCCN2CCN(C)CC2)Cc2cccs2)cc1	none
CCOc1ccccc1C(=O)Nc1ccc2nc(N3CCN(c4ncccn4)CC3)cc(C)c2c1	S2 tox inconclusive, ATXN2 expr inh 14µM
O=c1c2ccccc2c2ccccc2c(=O)n1Cc1cccnc1	D3 antag -108
CCc1nnc(NC(=O)CSc2ncnc3scc(-c4ccc(C)cc4)c23)s1	D3 ag 51, S2 tox inconclusive
NNc1nc(-c2ccccc2)cc(-c2ccccc2O)n1	D3 antag -100
Cc1c(C(=O)N/N=C/c2c(O)ccc3ccccc23)nnn1-c1nonc1N	S2 tox inconclusive, ATXN2 expr inh 1.58µM
CNc1nc(N/N=C/c2cc3c(cc2[N+](=O)[O-])OCO3)nc(Nc2ccccc2)n1	HepG2 tox 15.8µM, TGFb SMAD3 inh inconclusive, S2 tox 28.2µM (no result: ATXN2 expr inh)
CC1(C)COC2(OC1)C(=O)N(CN1CCOCC1)c1ccccc12	none
N#Cc1cccc(S(=O)(=O)N2CCN(S(=O)(=O)c3ccc4c(c3)OCCO4)CC2)c1	none (no result: D3 antag, D3 ag, S2 tox, ATXN2 expr inh)
FC(F)(F)c1cccc(N2CCN(Cc3cccnc3)CC2)c1	D3 antag -74
C[C@H](CO)N1C[C@H](C)[C@@H](CN(C)Cc2ccc(C(=O)O)cc2)Oc2c(NC(=O)C3CC3)cccc2C1=O	none
CCn1c(SCC(=O)N2CCCc3ccccc32)nnc1-c1c[nH]c2ccccc12	D3 antag -51, TGFb SMAD3 inh inconclusive
CN(C)CCCOc1ccc(C(C)(C)c2ccccc2)cc1	D3 antag -68
c1ccc(OCc2nn3c(-c4n[nH]c5c4CCC5)nnc3s2)cc1	D3 antag -52
CCC1=Nc2cc(C(=O)NCC3CCCO3)ccc2Sc2ccc(Cl)cc21 (stereo unspecified)	TGFb SMAD3 inh inconclusive, S2 tox inconclusive
CN(C)c1c(Cl)cc(/C=C/c2ccnc3ccccc23)cc1Br	TGFb SMAD3 inh inconclusive (no result: D3 antag, D3 ag, S2 tox, ATXN2 expr inh)
O=C(Nc1ccc(Cl)c(Cl)c1)N(Cc1c[nH]c2ccccc12)C1CCCCC1	S2 tox inconclusive (no result: D3 antag)
O=C1N(CN2CCC3(CC2)OCCO3)c2ccccc2C12OCCCO2	none
c1coc(-c2nnc3n2C2(CCCC2)Cc2ccccc2-3)c1	none
COc1ccc(C2c3c(n(C)c4ccccc34)C(=O)N2CC(=O)Nc2cccc(Cl)c2)cc1 (stereo unspecified)	none (no result: D3 antag, S2 tox, ATXN2 expr inh)
C[C@@H]1CN([C@H](C)CO)C(=O)c2cc(NC(=O)Nc3ccc4c(c3)OCO4)ccc2O[C@H]1CN(C)Cc1ccncc1	D3 ag 32
CC(=O)Oc1ccc(Cl)cc1/C=C/c1ccc2ccccc2n1	TGFb SMAD3 inh inconclusive, S2 tox inconclusive
CCn1c(=NC(=O)c2ccc(N3C(=O)CCC3=O)cc2)sc2c(OC)ccc(OC)c21	D3 antag -76, ATXN2 expr inh inconclusive
CCOc1cccc2c1OC1(C)CC2NC(=O)N1c1cccc(C(=O)NCc2ccccn2)c1 (stereo unspecified)	none (no result: ATXN2 expr inh)
CCc1ccn2cc(-c3ccc4c(c3)OCO4)nc2c1	S2 tox inconclusive, ATXN2 expr inh 3.5µM
O=C(CSc1nccn1-c1ccc(Cl)cc1)Nc1cccc2ccccc12	none (no result: D3 antag, S2 tox, ATXN2 expr inh)
O=C[C@H](O)[C@@H](O)[C@@H](O)[C@H](O)CO	none (no result: D3 antag, HepG2 tox, TGFb SMAD3 inh, S2 tox, ATXN2 expr inh)
Cc1ccc(NCCN(C)C)c2c(=O)c3cc(O)ccc3sc12	TGFb SMAD3 inh inconclusive, S2 tox 27µM, ATXN2 expr inh 11µM
COc1c(N2C[C@@H]3CCCN[C@H]3C2)c(F)cc2c(=O)c(C(=O)O)cn(C3CC3)c12	none (no result: D3 antag, D3 ag, HepG2 tox, TGFb SMAD3 inh)
